Laboratory results: PubChem BioAssay AID1745853 (National Center for Advancing Translational Sciences (NCATS), 2022)
The campaign covered roughly 25,000 compounds. About 970 (3.9%) were called active. Not shown: some 8% with an inconclusive outcome. How the calls were made is not given here. The list comes from a sample in which actives are over-represented; it also holds similar structures and randomly drawn compounds.

Legend:
Experiment in all cases: Primary Screen for Target Class Profiling of Small Molecule Inhibitors of Methyltransferases
[1] = target: Catechol O-methyltransferase (Homo sapiens) (UniProt P21964); settings: purified enzyme, MTase-Glo SAH luminescence; activity change, negative = inhibition: at 40 µM, stronger effect = lower value; outcome: 40 uM
Catechol O-methyltransferase (Homo sapiens), sequence (P21964 whole entry, looked up): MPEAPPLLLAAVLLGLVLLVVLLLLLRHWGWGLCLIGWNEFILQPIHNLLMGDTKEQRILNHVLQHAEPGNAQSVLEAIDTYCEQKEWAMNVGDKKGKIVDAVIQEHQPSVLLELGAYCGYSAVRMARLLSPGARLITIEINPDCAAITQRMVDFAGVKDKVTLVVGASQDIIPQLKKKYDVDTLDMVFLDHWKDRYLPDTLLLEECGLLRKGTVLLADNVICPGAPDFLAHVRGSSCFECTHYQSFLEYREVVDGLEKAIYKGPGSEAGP
Excerpt: (§1) PI: Matthew D. Hall Ph.D. and Quinlin M. Hanson Ph.D.
(§2) National Center for Advancing Translational Sciences (NCATS)
(§3) National Institute of Health (NIH), Rockville, MD
(§4) Target class profiling (TCP) is a chemical biology approach amenable to investigating understudied biological targets. TCP is achieved by developing a generalizable assay platform and applying it to screen a curated set of compound libraries against representative members of a target class. Small molecule methyltransferases (SMMTase) are a subclass of methyltransferase that act on metabolites to modulate signaling pathways, metabolize xenobiotics, or balance the available methyl pool. We screened four curated libraries totaling 27,574 unique compounds against the SMMTases nicotinamide N-methyltransferase (NNMT), phenylethanolamine N-methyltransferase (PNMT), histamine N-methyltransferase (HNMT), glycine N-methyltransferase (GNMT), catechol O-methyltransferase (COMT), and guanidinoacetate N-methyltransferase (GAMT). The data generated by this TCP can be leveraged for informed tool molecule development. For example, in the associated publication we identified a chemotype of HNMT-selective inhibitors. Additionally, we identified a putative SMMTase-selective inhibitor with potential as a tool molecule for studying broader methyltransferase biology.
(§5) High-through put screening assays were developed at the National Center for Advancing Translational Science (NCATS) for the enzymes NNMT, PNMT, HNMT, GNMT, COMT, and GAMT. Enzymatic activity was measured as a function of SAM cofactor conversion using the MTase Glo kit (Promega) for all enzymes. All assays were performed in 1536-well format with substrates and SAM concentrations at KM values. Enzyme concentration and assay timing were optimized for 10-20% SAM conversion. Initial screening of 27,574 compounds was done as single-point assays using the highest compound concentration (40 uM). […] These compounds were replated in 11-point dose response and assayed against NNMT, PNMT, HNMT, GNMT, COMT, GAMT, and a counter-assay. The IC50 and efficacy (maximal response) values were determined for each dose-response curve. These values are also accounted for in the area under the curve (AUC) values.
(§6) PROTOCOL TABLE (as described by Inglese J, Shamu CE and Guy RK. 2007)
(§7) SEQUENCE No. (e.g., 1, 2, 3, etc.); […] (e.g., Cells, Incubation, Reagent, etc.); VALUE; DESCRIPTION.
(§8) 1; Reagent; 2 uL; SMMTase Enzyme (2x) in reaction buffer, columns 1- 48.
(§9) 2; Reagent; 1 uL; SAM (4x) in reaction buffer, columns 1-48.
(§10) 3; Controls; 23 nL; DMSO in column 4; sinefungin in DMSO (0 uM - 40 uM) in 7-point 1:2 dilution series (n = 2) in column 2.
(§11) 4; Compounds; 23 nL; Columns 5-48.
(§12) 5; Reagent; 1 uL; Substrate (4x) in reaction buffer, columns 2-48.
(§13) 6; Time; 20-30 min; Incubation.
(§14) 7; Reagent; 1 uL; MTase-Glo reagent (5X), columns 1-48.
(§15) 8; Time; 30 min; Incubation.
(§16) 9; Reagent; 5 uL; MTase-Glo Detection reagent, columns 1-48.
(§17) 10; Time; 30 min; Incubation, luminescence evolution.
(§18) 11; Detection; Luminescence; ViewLux uHTS Microplate Imager (PerkinElmer).
(§19) NOTES (numbers refer to Sequence numbers above)
(§20) 1, 2, 5. White Medium Binding Greiner 1536-well plates (Cat #789175-F, Greiner Bio-One, Monroe, NC); Reaction buffer: 50 mM Tris, pH 8.0, 3 mM MgCl2, 1 mM EDTA, 50 mM NaCl, 1 mM DTT, and 0.1 mg/mL BSA. Evaporation was prevented by covering assay plates with metal lids containing holes to allow gas diffusion.
(§21) 1. Six SMMTase were profiled: HNMT, GNMT, PNMT, COMT, NNMT, GAMT
(§22) 5. The corresponding substrate was used for each enzyme: HNMT - 5.3 uM Histamine; GNMT - >500 uM Glycine; PNMT - 16.2 uM Norephinephrine; COMT - 13.7 uM Norephinephrine; NNMT - 3.8 uM Nicotinamide; GAMT - 2.5 uM Guanidinoacetate.6, 8, 10. Room temperature
(§23) 6. Final reaction conditions: 10 nM COMT, 5 uM SAM, 15 uM norepinephrine, 50 mM Tris, pH 8.0, 3 mM MgCl2, 1 mM EDTA, 50 mM NaCl, 1 mM DTT, and 0.1 mg/mL BSA; refer to tables 2 and S1 for specific timing.
8. […]

[2] = target: Glycine N-methyltransferase (Homo sapiens) (UniProt Q14749); settings: purified enzyme, MTase-Glo SAH luminescence; measured here: GNMT inhibition; at 40 µM; stronger effect = lower value
Glycine N-methyltransferase (Homo sapiens), sequence (Q14749 whole entry, looked up): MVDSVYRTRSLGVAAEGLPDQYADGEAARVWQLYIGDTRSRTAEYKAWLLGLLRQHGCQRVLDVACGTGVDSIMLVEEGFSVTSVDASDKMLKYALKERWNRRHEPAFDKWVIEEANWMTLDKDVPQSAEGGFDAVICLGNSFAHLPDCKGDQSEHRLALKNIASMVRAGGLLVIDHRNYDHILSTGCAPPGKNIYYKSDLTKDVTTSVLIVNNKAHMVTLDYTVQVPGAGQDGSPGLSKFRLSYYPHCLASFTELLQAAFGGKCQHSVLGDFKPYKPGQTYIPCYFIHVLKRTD
Excerpt: as §1, §2, §3, §4, §5, §6, §7, §8, §9, §10, §11, §12, §13, §14, §15, §16, §17, §18, §19, §20, §21, §22, §23
8. […]

[3] = target: Guanidinoacetate N-methyltransferase (Homo sapiens) (UniProt Q14353); settings: purified enzyme, MTase-Glo SAH luminescence; measured here: GAMT inhibition; at 40 µM; stronger effect = lower value
Excerpt: as §1, §2, §3, §4, §5, §6, §7, §8, §9, §10, §11, §12, §13, §14, §15, §16, §17, §18, §19, §20, §21, §22, §23
8. […]

[4] = target: Histamine N-methyltransferase (Homo sapiens) (UniProt P50135); settings: purified enzyme, MTase-Glo SAH luminescence; measured here: HNMT inhibition; at 40 µM; stronger effect = lower value
Histamine N-methyltransferase (Homo sapiens), sequence (P50135 whole entry, looked up): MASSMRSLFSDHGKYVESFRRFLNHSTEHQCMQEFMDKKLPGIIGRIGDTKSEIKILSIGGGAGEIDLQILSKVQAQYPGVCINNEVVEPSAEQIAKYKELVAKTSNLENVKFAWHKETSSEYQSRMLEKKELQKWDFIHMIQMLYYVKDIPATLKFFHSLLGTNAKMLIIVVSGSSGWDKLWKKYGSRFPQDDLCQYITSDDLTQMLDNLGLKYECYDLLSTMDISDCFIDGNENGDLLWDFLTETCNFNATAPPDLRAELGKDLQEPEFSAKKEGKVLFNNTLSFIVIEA
Excerpt: as §1, §2, §3, §4, §5, §6, §7, §8, §9, §10, §11, §12, §13, §14, §15, §16, §17, §18, §19, §20, §21, §22, §23
8. […]

[5] = target: Nicotinamide N-methyltransferase (Homo sapiens) (UniProt P40261); settings: purified enzyme, MTase-Glo SAH luminescence; measured here: NNMT inhibition; at 40 µM; stronger effect = lower value
Nicotinamide N-methyltransferase (Homo sapiens), sequence (P40261 whole entry, looked up): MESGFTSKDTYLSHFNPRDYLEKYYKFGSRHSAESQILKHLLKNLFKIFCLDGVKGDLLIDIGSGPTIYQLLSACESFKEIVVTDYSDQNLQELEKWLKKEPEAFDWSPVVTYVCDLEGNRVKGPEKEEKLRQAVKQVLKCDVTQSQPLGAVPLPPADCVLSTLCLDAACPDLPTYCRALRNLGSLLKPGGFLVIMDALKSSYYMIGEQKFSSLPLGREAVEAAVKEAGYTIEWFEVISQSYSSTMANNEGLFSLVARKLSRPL
Excerpt: as §1, §2, §3, §4, §5, §6, §7, §8, §9, §10, §11, §12, §13, §14, §15, §16, §17, §18, §19, §20, §21, §22, §23
8. […]

[6] = target: Phenylethanolamine N-methyltransferase (Homo sapiens) (UniProt P11086); settings: purified enzyme, MTase-Glo SAH luminescence; measured here: PNMT inhibition; at 40 µM; stronger effect = lower value
Phenylethanolamine N-methyltransferase (Homo sapiens), sequence (P11086 whole entry, looked up): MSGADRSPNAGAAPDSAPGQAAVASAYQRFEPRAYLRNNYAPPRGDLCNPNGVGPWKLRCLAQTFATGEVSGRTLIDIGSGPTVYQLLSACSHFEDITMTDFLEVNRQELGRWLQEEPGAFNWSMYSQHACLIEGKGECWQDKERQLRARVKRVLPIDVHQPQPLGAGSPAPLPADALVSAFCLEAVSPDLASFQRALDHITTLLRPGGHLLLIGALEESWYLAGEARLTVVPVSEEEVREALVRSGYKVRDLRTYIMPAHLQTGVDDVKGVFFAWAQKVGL
Excerpt: as §1, §2, §3, §4, §5, §6, §7, §8, §9, §10, §11, §12, §13, §14, §15, §16, §17, §18, §19, §20, §21, §22, §23
8. […]
On the % scale 0 is the no-effect control and ±100 the full control effect.

| Structure (SMILES) | activity change, negative = inhibition [1] | activity change, negative = inhibition [2] | activity change, negative = inhibition [3] | activity change, negative = inhibition [4] | activity change, negative = inhibition [5] | activity change, negative = inhibition [6] |
| --- | --- | --- | --- | --- | --- | --- |
| C=CCn1c(=O)c2ccc(C(=O)NC(C)C)cc2n2c(=O)n(CC(=O)NCc3ccccc3)nc12 | 0.329% (inactive) | 7.7% | 1.61% | 12.5% | 0.93% | 4.28% |
| CCOc1ccc(CN2C(=O)c3cc(C(C)(C)C)nn3CC2(C)C(=O)NC2CCCCCC2)cc1 (centres undefined) | -0.389% (inactive) | -3.62% | 4.61% | -1.08% | -2.24% | -3.09% |
| COc1ccc(S(=O)(=O)N2CCCCC2c2n[nH]c(C)n2)cc1 (centres undefined) | 12.4% (inactive) | 15.6% | 2.87% | 11.2% | 10.1% | 11.2% |
| Cn1nccc1C(=O)NC1CCCN(c2cc(N3CCCC3)ncn2)C1 (centres undefined) | -8.51% (inactive) | -8.51% | -10.5% | -21.6% | -17.7% | -11.9% |
| CC(C)Cn1c(=O)c2ccccc2n2c(=O)n(Cc3ccccc3Cl)nc12 | 3.16% (inactive) | 2.72% | 1.02% | 6.97% | -2.52% | 3.52% |
| CC1(C)[C@H](Cc2cc(-c3ccccc3)on2)C[C@@H]1NCC1CC1 | -5.01% (active) | -5.31% | -6% | -40.7% | -19.5% | -50.1% |
| CN(C)[C@@H]1C(=O)C(C(N)=O)=C(O)[C@@]2(O)C(=O)C3=C(O)c4c(O)ccc(Cl)c4[C@@H](O)[C@H]3C[C@@H]12 | -74.5% (active) | -24.2% | 6.87% | 3.22% | -8.53% | -5.78% |
| O=C(O)C1=NOC2CN([S+](=O)([O-])c3cc(C(F)(F)F)cc(C(F)(F)F)c3)CC12 (centres undefined) | 0.473% (inactive) | 0.245% | -0.074% | 1.51% | -7.33% | -0.67% |
| Cc1cc(C[C@@H]2COC[C@@H]2NC(=O)c2cccc(-n3nc(C)cc3C)c2)on1 | -7.5% (inactive) | -5.02% | -7.68% | -5.59% | -12.1% | -25.6% |
| CCCn1c(=O)c2ccc(C(=O)NC(C)CC)cc2n2c(=O)n(CC(=O)Nc3cc(C)cc(C)c3)nc12 (centres undefined) | 4.21% (inactive) | 2.22% | 5.41% | 6.27% | 0.889% | 3.91% |
| CC(C)CCn1c(=O)c2ccccc2n2c(CCC(=O)NCCc3ccccc3)nnc12 | 3.9% (inactive) | -7.17% | 0% | 6.82% | -15% | 0.405% |
| CCOc1ccc(CNC(=O)c2ncn3c2C(=O)N(C2CC2)C(C)(C(=O)NCc2ccccc2Cl)C3)cc1 (centres undefined) | 11.3% (inactive) | 1.47% | 2.43% | 7.45% | 1.94% | 7.97% |
| CC(C)CCN1CC2(CCCN(C(=O)c3ccn(C)c(=O)c3)C2)CCC1=O (centres undefined) | -31.2% (active) | -57.8% | -45.1% | -13.3% | -17.7% | -27% |
| Cc1cccc(-c2nnn3c2nc(N2CCC(C)CC2)c2ccccc23)c1 | -0.09% (inactive) | -5.45% | 0.818% | 1.53% | -1.89% | -5.11% |
